# Reference: PubChem BioAssay (NCATS)
# Inconclusive results are not listed. A number with no mark means an inactive call. Calls come from the whole dose curve; as a rule, active = well fitted curve in the direction sought with a large enough effect; inconclusive = small, poorly fitted or top-dose-only effect, or another doubt; inactive = no such curve, though single readings can be large; an effect the other way counts as inactive or inconclusive.
# Target: Protein phosphatase 1D (Homo sapiens) (UniProt O15297)
# Assay: RapidFire Mass Spectrometry qHTS Assay for Modulators of WT P53-Induced Phosphatase 1 (WIP1) (AID 1347424);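 note: plate controls were DMSO wells for no effect and GSK830371 inhibitor control at 10 µM for full effect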
# Settings: WIP1 dephosphorylation of phosphopeptide, RapidFire MS; series mostly up to 63 µM; activity change, negative = inhibition: at the top concentration
# Summary of the method: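 RapidFire MS readout of dephosphorylated VEPPL-S-QETFS product, with 1 uM isotope-labelled peptide standard. Reaction: 10 nM WIP1, 2 uM phosphopeptide substrate, 5 min, room temperature, after 1 h compound preincubation; stopped with 0.5% formic acid.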
# Chain of Protein phosphatase 1D (Homo sapiens) (O15297 whole entry, looked up): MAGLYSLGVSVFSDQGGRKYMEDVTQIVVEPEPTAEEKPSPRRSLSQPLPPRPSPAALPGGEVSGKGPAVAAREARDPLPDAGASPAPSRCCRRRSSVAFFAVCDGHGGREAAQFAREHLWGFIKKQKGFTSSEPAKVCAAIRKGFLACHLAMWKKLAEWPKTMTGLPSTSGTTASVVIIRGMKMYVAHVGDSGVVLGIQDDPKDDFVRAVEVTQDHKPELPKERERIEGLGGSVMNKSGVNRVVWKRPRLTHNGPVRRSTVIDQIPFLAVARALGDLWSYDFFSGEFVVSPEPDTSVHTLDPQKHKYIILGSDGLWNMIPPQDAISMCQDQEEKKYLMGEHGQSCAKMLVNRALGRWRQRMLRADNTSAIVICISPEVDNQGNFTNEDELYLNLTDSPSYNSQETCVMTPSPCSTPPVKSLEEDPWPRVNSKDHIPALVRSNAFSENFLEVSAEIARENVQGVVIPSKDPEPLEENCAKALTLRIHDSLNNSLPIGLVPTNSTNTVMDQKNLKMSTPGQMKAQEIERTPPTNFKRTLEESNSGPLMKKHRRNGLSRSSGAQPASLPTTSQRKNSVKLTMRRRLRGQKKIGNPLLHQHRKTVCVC
row,SMILES,"activity change, negative = inhibition [%]"
1,COC(=O)c1cc(S(N)(=O)=O)ccc1OC,2.27
2,Oc1ccc(CCNCCCCCCNCCc2ccccc2)cc1O,-2.16
3,OCCCc1ccccc1,8.85
4,CC(C(O)c1ccccc1)N(C)CCOC(c1ccccc1)c1ccccc1 (centres undefined),60.2
5,O=C(O)CCCC[P+](c1ccccc1)(c1ccccc1)c1ccccc1,-2.55
6,CC(=O)Oc1ccc(C2(c3ccc(OC(C)=O)cc3)Oc3ccccc3NC2=O)cc1,-0.908
7,Nc1ccc(O)cc1,-23.8
8,O=C(Oc1ccccc1)c1ccccc1O,0.722

# Target: Protein phosphatase 1D (Homo sapiens) (UniProt O15297)
# Assay: Rhodamine-PBP qHTS Assay for Modulators of WT P53-Induced Phosphatase 1 (WIP1) (AID 1347425); note: % of control where 0% means no effect
# Settings: recombinant WIP1, Rhodamine-PBP phosphate fluorescence, real-time; series mostly up to 57.5 µM; activity change, negative = inhibition: at the top concentration
# Summary of the method: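 WIP1 (5 nM final) was preincubated with compound for 1 hour at room temperature. It then dephosphorylated 10 uM VEPPL-pS-QETFS peptide in Tris-HCl pH 7.5 with 30 mM MgCl2. Released Pi was detected by 10 uM Rh-PBP fluorescence (ex 525/em 598 nm) read at 1-min intervals for 11 min, as delta f1 - f0.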
row,SMILES,"activity change, negative = inhibition"
1,CCCC(=O)OCOC(=O)C1=C(C)NC(C)=C(C(=O)OC)C1c1cccc(Cl)c1Cl (centres undefined),-19.3%
2,O=C(OCC(O)CO)c1ccccc1Nc1ccnc2c(C(F)(F)F)cccc12 (centres undefined),10%
3,O=C(CCCCCCCCC#CI)Oc1ccccc1,18.2%
4,CC(=O)[C@@]1(O)CC[C@H]2[C@@H]3C[C@H](C)C4=CC(=O)CC[C@]4(C)[C@H]3CC[C@@]21C,27.5%
5,O=C(c1cc(O)c(O)c(O)c1)c1ccc(O)c(O)c1O,-29.8%
6,CC1CN(c2cc3c(cc2F)c(=O)c(C(=O)O)cn3-c2ccc(F)cc2F)CCN1 (centres undefined),0.0772% [at 4.81 µM]
7,O=C1NCCN1CCN1CCC(c2cn(-c3ccc(F)cc3)c3ccc(Cl)cc23)CC1,24.3%
8,O=c1[nH]sc2cc(Cl)ccc12,5.64%
9,CC(C)(C)c1ccc(O)c(O)c1,-30.5% [at 116 µM]
10,Cc1onc(-c2c(Cl)cccc2Cl)c1C(=O)Cl,-1.62%
11,CCCCCCCCCCCCCCCC[n+]1ccccc1,11.8%
12,Cc1cc(OCCOCC[N+](C)(C)Cc2ccccc2)ccc1C(C)(C)CC(C)(C)C,17.3%
13,O=C1Nc2ccccc2C1(c1ccc(O)cc1)c1ccc(O)cc1,9.94%
14,CC(=O)Nc1c(I)c(NC(C)=O)c(I)c(C(=O)O)c1I,3.12%
15,C[C@H]1C[C@@H]2[C@H]([C@@H](O)C[C@@]3(C)[C@H]2CC[C@]3(O)C(=O)CO)[C@@]2(C)C=CC(=O)C=C12,21.2%
16,OCc1cccnc1,12%
17,Oc1ccc(CCNCCCCCCNCCc2ccccc2)cc1O,13.6%
18,OCCCc1ccccc1,3.98%
19,O=C(O)CCCC[P+](c1ccccc1)(c1ccccc1)c1ccccc1,11.8%
20,Nc1ccc(O)cc1,9.73%
21,O=C(Oc1ccccc1)c1ccccc1O,12.4%
